An excerpt weighted towards active compounds, which were near 3.2% of everything screened.
MEKK2mut PB1 HTS: MEK5 binding signal on mutant MEKK2 PB1, primary screen, biochemical, multiplex bead flow cytometry, Alexa488-MEK5 | Alexa488-MEK5 binding to MEKK2 mutant | percent response, % at 10 µM | 290,000 tested, 0.35% active | AID 1530, 2009; in the data active means percent response above about 24%, passing the limit was not always enough
MEKK2wt PB1 HTS: modulators of MEK5 binding to wildtype MEKK2, primary screen, biochemical, multiplex bead flow cytometry, Alexa488-MEK5; Mitogen-activated protein kinase kinase kinase 2 (Homo sapiens), Q9Y2U5; Alexa488-MEK5 binding to MEKK2 WT; actives lie on both sides; binding response (% of control), % at 10 µM; 290,000 tested, 1.1% active; AID 1531, 2009; in the data active means binding response below about 67% or above about 130%
NRP1-CendR mod: modulators of CendR peptide binding to NRP-1, primary screen, biochemical, fluorescence polarization, uHTS; Neuropilin-1 (Homo sapiens), O14786; FAM-RPARPAR peptide binding to NRP-1; inhibition, % at 25 µM; 360,000 tested, 0.85% active; AID 602438, 2012;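 active means inhibition or corrected inhibition above about 18%, plus a signal ratio from 0.5 to 1.5, limit read from the data, passing the limit was not always enough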
MEKK3 PB1 HTS: modulators of MEKK3-MEK5 PB1 binding, primary screen, biochemical, wildtype MEKK3, multiplex bead flow cytometry, Alexa488-MEK5 | AID 1529, 2009 | binding response (% of control), % at 10 µM | 290,000 tested, 1.4% active | bead-based flow cytometry, Alexa488-MEK5 binding to MEKK3; actives lie on both sides; 0 = blocked by unlabeled MEK5, 100 = vehicle | Mitogen-activated protein kinase kinase kinase 3 (Homo sapiens), Q99759;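 active means binding response more than 3 SD above or below the average of its plate-row segment, actives on both sides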;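 further: Alexa488 bead fluorescence after subtracting the streptavidin-only scavenger bead signal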
Target sequence (Q99759 whole entry, looked up): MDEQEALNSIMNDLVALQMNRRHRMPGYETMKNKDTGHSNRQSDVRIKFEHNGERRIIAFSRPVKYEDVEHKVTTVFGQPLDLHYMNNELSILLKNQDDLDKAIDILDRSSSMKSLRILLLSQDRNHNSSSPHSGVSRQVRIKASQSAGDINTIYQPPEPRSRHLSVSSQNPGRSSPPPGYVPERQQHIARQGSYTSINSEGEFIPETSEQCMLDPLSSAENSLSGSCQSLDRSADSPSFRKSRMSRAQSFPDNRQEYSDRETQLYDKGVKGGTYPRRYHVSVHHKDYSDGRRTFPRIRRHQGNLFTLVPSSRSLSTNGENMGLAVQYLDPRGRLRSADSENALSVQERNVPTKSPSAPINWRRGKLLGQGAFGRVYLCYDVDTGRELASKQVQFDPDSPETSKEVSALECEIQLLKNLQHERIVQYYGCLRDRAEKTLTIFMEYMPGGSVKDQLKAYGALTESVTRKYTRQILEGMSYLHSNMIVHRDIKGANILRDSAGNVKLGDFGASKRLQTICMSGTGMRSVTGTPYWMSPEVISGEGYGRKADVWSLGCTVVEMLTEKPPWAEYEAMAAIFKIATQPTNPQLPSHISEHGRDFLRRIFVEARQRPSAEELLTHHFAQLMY
SKN-1 block: suppressors of acrylamide-induced Pgst-4::GFP reporter in worms, primary screen, SKN-1 inhibitor project, whole organism, uHTS, GFP/RFP fluorescence ratio, strain VP596; C. elegans VP596 Pgst-4::GFP/RFP ratio, 24 h; inhibition, % at 21.8 µM; 360,000 tested, 0.49% active;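 active means interference check ratio from 0.5 to 1.5 plus GFP to RFP signal ratio inhibition reaching or exceeding a fixed threshold, cut at about 30% in these data, passing the limit was not always enough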
* marks the source's active call; other numbers are inactive results; · = no result shown.

SMILES	MEKK2mut PB1 HTS	MEKK2wt PB1 HTS	NRP1-CendR mod	MEKK3 PB1 HTS	SKN-1 block
O=C1NC[C@H](CCCCN2CCN(CC3CCCCC3)C(=O)C2=O)N(CCc2ccccc2)C1=O	·	·	1	·	-8
CN(C)CCCN(C(=O)c1ccc(S(=O)(=O)N(C)C)cc1)c1nc2cc3c(cc2s1)OCO3	9	114	0	101	12
C#CCNC(=O)C1=C[C@@H](c2cn(C(C)=O)c3ccccc23)C[C@@H](OCCCCO)O1	7	105	-23	108	45*
CCC(c1nnnn1Cc1ccc2c(c1)OCO2)N1CCN(c2ccc(F)cc2)CC1 (stereo not drawn)	·	·	2	·	36*
c1ccc2sc(NC3=NCN(C4CCCCC4)CN3)nc2c1	6	110	-3	102	3
CCCS(=O)(=O)N1CCC(C(=O)NC2CCCC(C)C2C)CC1 (stereo not drawn)	-3	88	26*	81	4
O=[N+]([O-])C1C(c2ccccc2)=NOC1c1ccccc1O (stereo not drawn)	12	107	9	102	11
CCn1ncc(CN2CCC(C(=O)Nc3cccc(-c4cccc(F)c4)c3)CC2)c1C	11	135	21	103	-1
O=C(Oc1cccc2c(O)cccc12)c1ccco1	·	·	6	·	15
COCCCn1c(SCC(=O)NC(C)C)nnc1-c1ccccc1	2	103	-5	101	36*
Cc1c(N=c2c(=O)c3ccccc3c2=O)c(=O)n(-c2ccccc2)n1C	1	96	·	99	·
COc1cc(OC)cc(C(=O)OCC(=O)NC2CCCCCCC2)c1	·	·	-1	·	1
C=CCN1CCN(C(=O)c2cc3c(s2)CCC(CC)C3)CC1 (stereo not drawn)	3	98	0	93	-9
C[C@H](NC(=O)c1[nH]cnc1C(=O)Nc1ccc(Cl)cc1)c1ccccc1	·	·	37*	·	5
O=C(Nc1ccc(N2CCOCC2)cc1)c1csc(COCCO)n1	·	·	2	·	15
CCOC(=O)C(C)Sc1nc(=O)n2ccccc2n1 (stereo not drawn)	-6	98	19*	103	7
COc1cccc(C(=O)Nc2ccc(C3CC3(Cl)Cl)cc2)c1 (stereo not drawn)	-7	103	21*	106	8
O=C(CSc1nccc(-c2ccc(Br)cc2)n1)NCCc1ccccc1	-1	104	28*	100	13
CCc1cc(C(=O)OC)c(NC(=O)c2ccoc2C)s1	8	105	39*	107	6
CN(c1ccccc1)S(=O)(=O)c1cccc(NC(=O)CSc2nncn2C)c1	-1	104	24*	104	2
NS(=O)(=O)c1ccc(N/N=C/c2cn(-c3ccccc3)nc2-c2cccs2)cc1	8	116	30*	101	6
O=[N+]([O-])c1ccccc1-c1nc(-c2ccc(Br)o2)no1	-3	100	-4	100	58*
COC1(OC)N=C(N)C2(C#N)C(c3ccc(F)cc3)C12C#N (stereo not drawn)	-4	94	31*	96	8
c1ccc(-c2noc(-c3cccnc3)n2)cc1	4	103	-7	104	11
CCN(CC)C(=O)C1CCCN(C(=O)Nc2ccc3nsnc3c2)C1 (stereo not drawn)	14	112	34*	111	-3
SMILES	MEKK2mut PB1 HTS	MEKK2wt PB1 HTS	NRP1-CendR mod	MEKK3 PB1 HTS	SKN-1 block
O=C(NCc1cccc(C(F)(F)F)c1)c1csc([C@@H]2O[C@H](CO)[C@H](O)[C@H](O)[C@H]2O)n1	·	·	-2	·	-2
COc1ccc(/C=C2\SC(=S)N(CC(=O)Nc3nnc(C)s3)C2=O)cc1	-6	84	-1	92	-9
C[C@@H]1CN([C@@H](C)CO)C(=O)c2cccc(NS(C)(=O)=O)c2O[C@H]1CN(C)Cc1ccc(C(=O)O)cc1	·	·	26*	·	4
Cc1cccc(CCNC(=O)CC2C(=O)NCCN2Cc2ccc(F)c(F)c2)n1 (stereo not drawn)	-10	97	7	96	-6
COc1ccc(NC(=S)NNC(=O)CCn2cc([N+](=O)[O-])cn2)cc1	-6	94	30*	102	2
CCOC(=O)c1nn(-c2ccccc2)c(C#N)c1N	1	96	39*	98	-5
N#C/C(=C\C=C\c1ccccc1)c1nc(-c2ccc3c(c2)OCO3)cs1	3	99	121	98	47*
CSc1ccccc1C(=O)NCCOc1cccc(C)c1	-3	87	2	89	40*
Cc1ccc(NC(=O)C2=CCN(S(=O)(=O)c3ccc(F)cc3)CC2)cc1	-2	106	19	106	12
COc1ccc(/C=C/C(=O)OCC(=O)NC2CCCCC2C)c(OC)c1 (stereo not drawn)	·	·	-2	·	1
COc1ccc([C@H]2/C=C\CN(C(=O)C3CC3)[C@@H](C)C(=O)N2Cc2ccc(F)cc2)cc1	6	103	33*	103	-7
N#CC1=C(N)Oc2cc(N)ccc2C1c1ccccc1Cl (stereo not drawn)	-2	102	-9	100	-16
Cc1ccc([C@H]2C[C@H](O)[C@@H](n3cc(-c4ccc(F)cc4)nn3)CN2CC2CCCCC2)cc1	·	·	-7	·	8
COc1ccc(C(=O)c2cnc(/N=C/N(C)C)s2)cc1	0	104	32*	105	-6
COc1cc(OC)cc(-c2c(Sc3ccccc3)c3cc(-c4ccc(OC)c(F)c4)ccc3n2C)c1	·	·	-3	·	14
CN(CC(=O)Nc1ncn[nH]1)S(=O)(=O)c1cc(Cl)ccc1Cl	0	100	4	102	10
Cn1ncc2c(NNC(=O)Cc3ccccc3)ncnc21	0	99	1	119	6
CC(C)(C)N(Cc1ccc2c(c1)OCO2)C(=O)/C=C\S(=O)c1ccccc1 (stereo not drawn)	·	·	6	·	15
COc1ccccc1CNC(=O)Cn1cc([N+](=O)[O-])ccc1=O	3	107	2	101	15
CC1(C(=O)NCc2cccc3ccccc23)CCN1Cc1cccc2c1OCO2 (stereo not drawn)	·	·	26*	·	9
CCOC(=O)c1ccc(-c2ccc3ncnc(NCc4csc(C)n4)c3c2)o1	·	·	0	·	4
Cc1cc(C)cc(OCCCn2ccnc2)c1	2	102	27*	102	4
CCOc1ccccc1N1CCN(C(=O)c2ccncc2)CC1	5	101	43*	103	6
Cc1cc(OCC(=O)OCC(=O)NC2CCCC2)ccc1Cl	·	·	-1	·	5

Compound activity: PubChem, several laboratories
